Source: PubChem (National Center for Advancing Translational Sciences (NCATS))
In the library only some 7.6% were active in any assay of this set; here they are far more common.
KB-3-1 cytotox: qHTS assay for MDR1-selective chemotherapeutics: Primary screen using the parental adenocarcinoma cell KB-3-1. AID 1347075, 2019. KB-3-1 viability, CellTiter-Glo ATP luminescence, 72 h. hit rate 1.4% among 400,000. Potency, µM (titrated, usually from 46.1 µM), usual class: cytotoxic; also: potency is read from the fitted curve at half-maximal effect; % is scaled to controls: 0 for no effect and ±100 for the full control effect; nearly all actives have a fitted effect of over 60% in size
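Parental KB-3-1 adenocarcinoma cells in phenol-red-free DMEM with 10% FBS were pin-treated with compounds at several concentrations, incubated 72 h at 37 °C, and viability read by CellTiter-Glo luminescence; concentration-effect curves were fitted after normalization.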
KCNH2 WT inh: qHTS for Inhibitors of KCHN2 3.1: Wildtype qHTS; Voltage-gated inwardly rectifying potassium channel KCNH2 (Homo sapiens), Q12809; U2OS, BacMam KCNH2, thallium flux FluxOr; active compounds read low; activity change, % at 1.84 µM; hit rate 0.37% among 340,000;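 active = maximum activity change below -70%; inconclusive = maximum activity change between -70% and -50%; inactive = maximum activity change above -50%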; also: % is scaled to controls: 0 for no effect and ±100 for the full control effect
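U2OS cells transduced with wild-type KCNH2 virus are loaded with FluxOr dye for 45 min, and thallium flux is measured in kinetic reads before and after stimulation buffer. Rate constants are normalized to DMSO controls.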
MCF10A rerep: A quantitative high throughput screen for small molecules that induce DNA re-replication in MCF 10a normal breast cells; AID 624296, 2012; hit rate 2.9% among 350,000; Potency, µM (series often up to 46.1 µM), without a hit: at the highest dose activity, positive = re-replication, actives largely listed as activators; MCF 10A DNA re-replication, Hoechst nuclear intensity, 48 h; also: potency is read from the fitted curve at half-maximal effect; % of control where 0% means no effect; nearly all actives have a fitted effect of over 50% in size
SW480 rereplic: A quantitative high throughput screen for small molecules that induce DNA re-replication in SW480 colon adenocarcinoma cells; SW480 DNA re-replication, Hoechst DNA content imaging, 48 h; Potency, µM (series often up to 46.1 µM), inactives show at the top dose re-replication activation, most hits filed as activators; hit rate 1.8% among 340,000; also: potency is read from the fitted curve at half-maximal effect; % of control where 0% means no effect; nearly all actives have a fitted effect of over 55% in size
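First, 250 cells per well were seeded. Next, compound or vehicle (23 nL) was pinned in, plates sat 48 hr at 37 C. Finally Hoechst was added for 40 min before fluorescence scanning.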
KCNH2 3.1 inh: qHTS for Inhibitors of KCHN2 3.1: Mutant qHTS; hit rate 0.95% among 340,000; U2OS KCNH2 3.1, thallium flux FluxOr; active compounds read low; activity change, % (tested at about 1.8 µM); Potassium voltage-gated channel subfamily H member 2, brain isoform KCNH2 3.1 (human);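 active = maximum activity change below -70%; inconclusive = maximum activity change from -70% to -50%; inactive = maximum activity change above -50%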;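 also: thallium influx rate constant from kinetic fluorescence after stimulation buffer; % is scaled to controls: 0 for no effect and ±100 for the full control effect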
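Normalized rate constant (relative to positive and negative DMSO controls) derived from a 2 min kinetic fluorescence read after stimulation; U2OS cells expressing the 3.1 isoform via virus at 1.77 x 10^8 /mL.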
KB-V1 MDR tox: qHTS assay for MDR1-selective chemotherapeutics: Primary screen using the drug-selected MDR subline cells KB-V1; Potency, µM (doses to about 46.1 µM), most hits filed as cytotoxic; hit rate 3.4% among 400,000; KB-V1 MDR cells viability, CellTiter-Glo, 72 h; also: potency is read from the fitted curve at half-maximal effect; % is scaled to controls: 0 for no effect and ±100 for the full control effect; nearly all actives have a fitted effect of over 60% in size
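Readout: CellTiter-Glo luminescence, 10 min after addition. Cells: KB-V1 MDR subline, 72 h at 37 degrees C with compound. Analysis: corrected, normalized data fitted to concentration-effect curves.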
Numbers without * were called inactive; i = inactive; u = inconclusive; x = not tested or not shown. Unless noted, calls follow the shape of the dose curve; as a rule, active = well fitted curve in the direction sought with a large enough effect; inconclusive = small, poorly fitted or top-dose-only effect, or another doubt; inactive = no such curve, though single readings can be large; an effect the other way counts as inactive or inconclusive.

SMILES	KB-3-1 cytotox	KCNH2 WT inh	MCF10A rerep	SW480 rereplic	KCNH2 3.1 inh	KB-V1 MDR tox
Cc1cccc(NC(=O)CN2CCN(C(=O)CNC(=O)c3ccc(-c4ccccc4)cc3)CC2)c1C	i	24	x	x	-18	u
CNC(=S)N1N=C(c2ccc(C)cc2)CC1c1cc(OC)ccc1OC (stereo not given)	12µM*	-9	u	u	8	u
Brc1ccc2[nH]c3c(N4CCc5ccccc5C4)ncnc3c2c1	i	-11	u	u	-7	i
O=C(Nn1c(COc2ccccc2)nc2ccccc2c1=O)C(Cl)(Cl)Cl	i	2	u	18µM*	26	i
COc1ccc(NS(=O)(=O)c2cc(NC(=O)C3=NN(c4ccccc4)C(=O)CC3)ccc2OC)cc1	i	1	-8%	6%	-24	i
CCn1c(C(=O)NCCCN2CCc3ccccc3C2)cc2sccc21	i	17	6%	u	-36	9.2µM*
Oc1c(Cl)cc(Cl)cc1C=Nc1ccc2c(c1)OCCO2	i	0	u	4%	-4	i
CCOC(=O)[C@]12CCCC=C1N(Cc1ccc3c(c1)OCO3)C(=O)[C@H](CC(=O)NCc1ccc(C)o1)C2	i	x	x	x	x	i
COc1ccccc1-n1cc(-c2ccc(C)cc2)[nH]c1=S	u	6	18µM*	u	2	23µM*
CCc1ccccc1NC(=O)COC(=O)c1c(C)nsc1NC	i	-4	3%	u	-5	i
Cn1c(=O)c(=O)n(C)c2cc([N+](=O)[O-])c(N3CCOCC3)cc21	i	1	3%	0%	2	u
O=C(CCN1CCC(c2ccccc2)C1)c1cccs1 (stereo not given)	i	-12	11%	-2%	8	i
Nc1nc(N)c(N=Nc2ccc(SCC(=O)O)cc2)c(=O)[nH]1	i	-1	-2%	0%	-6	i
C=CCNC(=O)/C(=C\c1ccco1)NC(=O)c1ccco1	i	0	-3%	0%	-5	i
C[C@H]1CN([C@@H](C)CO)C(=O)Cc2cc(NC(=O)CCC(F)(F)F)ccc2O[C@H]1CN(C)S(=O)(=O)c1ccc(Cl)cc1	4.6µM*	5	4.6µM*	3.3µM*	11	i
CCn1c(=O)c([N+](=O)[O-])c(Cl)c2ccccc21	u	-9	26%	8.2µM*	-5	i
Cc1ccc(C(=O)NCC(c2ccc(F)cc2)N2CCOCC2)cc1S(=O)(=O)N1CCOCC1 (stereo not given)	i	-9	7%	-2%	0	21µM*
O=C(C[n+]1cc(-c2ccccc2)n2c1CCC2)Nc1nc(-c2ccc(F)cc2)cs1	21µM*	0	8%	0%	-9	i
O=C(COC(=O)C1CCN(c2ccc(C(F)(F)F)cn2)CC1)NCc1cccc(Cl)c1	i	13	0%	-2%	-16	i
CC(=O)O[C@H]1C(=O)[C@@]2(C)[C@H]([C@H](OC(=O)c3ccccc3)[C@]3(O)C[C@H](OC(=O)[C@H](O)C(NC(=O)c4ccccc4)c4ccccc4)C(C)=C1C3(C)C)[C@]1(OC(C)=O)CO[C@@H]1C[C@@H]2O (stereo not given in full)	0.0092µM*	-8	u	0.065µM*	2	u
CC1(C)CC[C@]2(C(=O)O[C@@H]3OC(CO)[C@@H](O)[C@H](O)[C@H]3O)CC[C@]3(C)C(=CCC4[C@@]5(C)CC[C@H](O[C@@H]6OC(C(=O)O)[C@@H](O)[C@H](O)[C@H]6O)C(C)(C)C5CC[C@]43C)[C@@H]2C1 (stereo not given in full)	i	-2	18µM*	-5%	5	i
CCCCCCCn1c2c(c(=N)c3c1CCC3)CCCC2	0.58µM*	-27	u	0%	-1	u
COc1ccc(NC(=O)c2cc3ccccc3o2)cc1OC	i	-6	-2%	-18%	2	i
COc1ccc(CCN(C)C2CCCN(C(=O)Cn3cnnn3)C2)cc1OC (stereo not given)	i	-6	-1%	-6%	7	i
Cc1ccc(C)c(SCC(=O)NC(=O)Nc2ccc3c(c2)OCCO3)c1	i	-79*	2%	-1%	5	i
SMILES	KB-3-1 cytotox	KCNH2 WT inh	MCF10A rerep	SW480 rereplic	KCNH2 3.1 inh	KB-V1 MDR tox
COC(=O)[C@]12CCCCC=C1N(CCC1=CCCCC1)C(=O)[C@H](CC(=O)NCc1cccs1)C2	u	x	x	x	x	i
CS(=O)(=O)c1ccc(C(=O)OCC(=O)N2CC(=O)Nc3ccccc32)cc1[N+](=O)[O-]	u	x	x	x	x	i
CCCC(=O)N(C1CC(C)C(C#N)(C#N)C1(C#N)C#N)N(C)C (stereo not given)	i	-1	2.9µM*	4.6µM*	8	i
COc1ccc(C(=O)c2sc3nc(-c4ccccc4)ccc3c2N)cc1	u	-31	3.7µM*	21µM*	x	i
CC(=O)Nc1ccc(S(=O)(=O)N2CCSc3ccccc32)cc1	5.8µM*	3	6.5µM*	3.7µM*	-21	i
CCOC(=O)C(Nc1ccc2ccccc2c1)C(=O)OCC	i	0	4.6µM*	13µM*	2	i
CN(C)c1nc(N)nc(CSc2ncc(Cl)cc2Cl)n1	i	5	u	4%	-2	15µM*
COCCCN(C(=S)Nc1cc(C)cc(C)c1)C(C)c1ccncc1 (stereo not given)	i	-2	-2%	x	-72*	u
OC(CCCN1CCCCC1)(c1ccccc1)c1ccc(C(F)(F)F)cc1 (stereo not given)	i	2	21µM*	u	-73*	i
Cc1cc(NC(=O)Cc2c(F)cccc2Cl)no1	i	-24	7.3µM*	u	-13	i
Cn1c(SCC(=O)c2ccc3c(c2)NC(=O)CO3)nc2ccccc21	i	-25	-3%	-4%	-1	u
CCOC(=O)C1(CCOc2ccccc2)CCN(CC2CC2)CC1	i	13	-4%	1%	-20	i
COc1ccc(/C=C2\Sc3ccc(C(=O)NCc4cccnc4)cc3N(C)C2=O)cc1OC	i	-2	u	u	33	i
CC(=O)Nc1ccc(NC(=O)CS(=O)(=O)c2cn(CC(=O)N3CCC(C)CC3)c3ccccc23)cc1	i	-10	5%	-4%	-7	i
Cc1ccc(NS(=O)(=O)c2ccc3c(c2)CCC(=O)N3)cc1F	i	x	x	x	x	u
Cc1ccc(NC(=O)CSc2nnc(-c3ccncc3)n2N)cc1C	i	-204*	-1%	2%	-7	i
Fc1ccc(Nc2nc3ccccc3n3cnnc23)c(F)c1	i	x	x	x	x	i
NC(=O)C1C2C=CC(C2)C1c1ccccc1 (stereo not given)	i	1	-1%	-6%	-11	i
